# PubChem BioAssay (NCI)
# Compounds without any hit were thinned out: in the full panel of roughly 83,000, 20% have a hit.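 The test compound was applied at a single concentration to cells in 96-well plates for 48 hours, and percent growth was recorded.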 Unmarked numbers belong to inactive results. Activity calls are given as the source filed them. Rule for the calls: active = growth percent below 10; inactive = the rest.
# Key:
# Assay in all cases: NCI-60 one-dose screen, 48 h (100 = growth as untreated, 0 = no growth, -100 = all killed)
# Details in all cases: 10 µM
# NCI-H23 lung = test system: NCI-H23 lung
# NCI-H226 lung = test system: NCI-H226 lung
# NCI-H322M lung = test system: NCI-H322M lung
# HOP-62 NSCLC = test system: HOP-62 NSCLC
# NCI-H460 lung = test system: NCI-H460 lung
# NCI-H522 lung = test system: NCI-H522 lung
# A549/ATCC NSCLC = test system: A549/ATCC NSCLC
# 786-0 renal = test system: 786-0 renal
# COLO 205 colon = test system: COLO 205 colon
# DU-145 prostate = test system: DU-145 prostate
Compound,growth (NCI-H23 lung),growth (NCI-H226 lung),growth (NCI-H322M lung),growth (HOP-62 NSCLC),growth (NCI-H460 lung),growth (NCI-H522 lung),growth (A549/ATCC NSCLC),growth (786-0 renal),growth (COLO 205 colon),growth (DU-145 prostate)
COc1ccccc1/C=C/C(=O)c1ccccc1,84.7%,85%,91.9%,88.3%,90%,62.7%,67%,98.4%,84.8%,87.6%
O=C(CC(C(=O)c1ccccc1)N1CCOCC1)c1ccccc1 (stereo not given),97.4%,90.3%,109%,106%,102%,74.7%,91.9%,98.8%,58.5%,101%
Cn1c(N)c(N=Nc2ccc(S(=O)(=O)Nc3nccs3)cc2)c(=O)n(C)c1=O,94%,104%,92.9%,105%,109%,82.2%,105%,98.1%,105%,106%
CC(C)(Cl)CCC1=C(Cl)C(=O)c2ccccc2C1=O,32.9%,62.8%,100%,59%,65.6%,-29.7% (active),82%,101%,84%,104%
CN1CCCNc2c(c(=O)c2=O)NCCCN(C)CCCNc2c(c(=O)c2=O)NCCCN(C)CCCNc2c(c(=O)c2=O)NCCCN(C)CCCNc2c(c(=O)c2=O)NCCCN(C)CCCNc2c(c(=O)c2=O)NCCCN(C)CCCNc2c(c(=O)c2=O)NCCCN(C)CCCNc2c(c(=O)c2=O)NCCC1,46.8%,74.6%,44.8%,49.1%,32.1%,56.1%,37.1%,54.3%,13.9%,-30.2% (active)
COc1ccc(Nc2ccnc(NCCNc3ccnc4cc(Cl)ccc34)n2)cc1,48.8%,49.7%,64.7%,74.6%,47.4%,43.9%,47%,59.4%,38.8%,61.4%
CCOC(=O)c1ccoc1,103%,101%,85.1%,97.8%,101%,91.1%,96.9%,99.1%,101%,109%
CC(C)=NNc1ncnc2c1ncn2C1OC(CO)C(O)C1O (stereo not given),31.7%,32%,-1.85% (active),7.08% (active),-2.28% (active),14.8%,14.3%,35%,3.97% (active),12.8%
Nc1ncnc2[nH]c(=O)[nH]c12,103%,87.7%,103%,97.9%,95.5%,105%,118%,102%,132%,99.5%
NC(=S)N=Nc1c(O)c2ccccc2c2ccccc12,6.64% (active),94.2%,82.3%,29.8%,51.9%,44.8%,23.7%,101%,92.3%,-8.94% (active)
O=C(Nc1ccc(Cl)cc1)N1NC(c2ccc(Cl)cc2)C=C1c1ccccc1 (stereo not given),104%,109%,90.8%,93.4%,105%,98.4%,89.9%,92.1%,99.3%,102%
